Assay outcomes as filed in PubChem BioAssay.
Rows were chosen to be rich in hits. Some 7.1% of all compounds tested hit in one or more screens of this group.
MCF10A rereplic – induces DNA re-replication in MCF 10a normal breast cells; Potency, µM (series often up to 46.1 µM), inactives show top-dose activity, positive = re-replication, actives largely listed as activators; AID 624296; MCF 10A DNA re-replication, Hoechst nuclear intensity, 48 h; 2.9% of 350,000 active; also: potency is read from the fitted curve at half-maximal effect; % of control where 0% means no effect; nearly all actives have a fitted effect of over 50% in size
ATXN2 expr inh – ATXN2 expression inhibition; HEK-293 ATXN2-luciferase reporter, luminescence, 24 h; 0.72% of 360,000 active; Potency, µM (highest dose often 57 µM), inactives show at the top dose activity change, negative = inhibition, most hits filed as inhibitors; AID 1745845; also: potency is read from the fitted curve at half-maximal effect; % is scaled to controls: 0 for no effect and ±100 for the full control effect; nearly all actives have a fitted effect of over 55% in size
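ATXN2-luciferase reporter cells (luciferase flanked by upstream and downstream ATXN2 gene portions) were treated 24 h at 37 °C with compounds at up to 57 uM. SteadyGlo luminescence gave expression; GF-AFC fluorescence gave viability.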
IL-1B inflam inh – inhibitors of inflammasome signaling (IL-1 beta secretion) | 4.7% of 360,000 active | activity change, % at 57.5 µM | AID 743279 | THP-1 LPS/ATP IL-1B secretion, AlphaLISA, 16 h; hits give low values; in the data active = activity change below about -50%; inconclusive = mostly about -30% to -49%; also: % is scaled to controls: 0 for no effect and ±100 for the full control effect
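Secreted IL-1B measured by AlphaLISA bead assay after 16 h compound exposure of THP-1 cells; compounds (final up to 57.5 uM) added 1 h before LPS (250 ng/mL) and ATP (1.25 mM) stimulation; lower signal means less secretion.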
S2 tox – viability counter-screen for ATXN expression inhibitors. Potency, µM (series often up to 56.7 µM), hits mostly cytotoxic. 0.49% of 400,000 active. S2 cells (HEK-293 line with an ATXN2-luciferase reporter) viability, CellTiter-Fluor protease fluorescence, 24 h; also: potency is read from the fitted curve at half-maximal effect; nearly all actives have a fitted effect of over 40% in size
PINK1 modulator – changes PINK1 expression | PINK1 immunofluorescence, high-content cytometry, 24 h | Potency, µM (top dose mostly 76.6 µM), for inactives: top-dose activation (PINK1 increase), usual class: activators | 0.2% of 410,000 active; active = well fitted activation curve with a large enough effect; inconclusive = small, poorly fitted or top-dose-only effect; cell line not stated here; also: potency is read from the fitted curve at half-maximal effect; % of control where 0% means no effect; nearly all actives have a fitted effect of over 65% in size
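PINK1 protein, normally rapidly degraded, was detected by immunofluorescence after 24 hour compound treatment of a stable cell line. Titration data (5 concentrations) came from laser-scanning cytometry, with CCCP-treated wells as controls.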
SW480 rereplic – inducers of DNA re-replication in SW480 colon cancer cells | SW480 DNA re-replication, Hoechst DNA content imaging, 48 h | Potency, µM (doses to about 46.1 µM), without a hit: top-dose re-replication activation, usual class: activators | 1.8% of 340,000 active; also: potency is read from the fitted curve at half-maximal effect; % of control where 0% means no effect; nearly all actives have a fitted effect of over 55% in size
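DNA re-replication was detected as more nuclei of elevated Hoechst intensity after 48 hr exposure to compound (23 nL pinned per well of 250 cells).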
Numbers without * were called inactive; i = inactive; ? = inconclusive; nt = no result given; [ ] = another dose, or the depositor's remark. Unless noted, calls follow the shape of the dose curve; as a rule, active = well fitted curve in the direction sought with a large enough effect; inconclusive = small, poorly fitted or top-dose-only effect, or another doubt; inactive = no such curve, though single readings can be large; an effect the other way counts as inactive or inconclusive.

SMILES | MCF10A rereplic | ATXN2 expr inh | IL-1B inflam inh | S2 tox | PINK1 modulator | SW480 rereplic
O=[N+]([O-])c1ccc(N=Nc2ccc(O)cc2O)cc1 | ? | ? | -92* | ? | ? | ?
CC1CCCCN1CC(O)COCCC12CC3CC(CC(C3)C1)C2 (stereo unspecified) | 5% | -16%[11.3 µM] | -61* | i | 1% | ?
CC(=O)N[C@@H](C)C(=O)NCC1Cc2cccc(-c3ccccc3C(F)(F)F)c2O1 (stereo partly specified) | nt | nt | nt | i | 0% | nt
O=C(Nc1ccc2nc(SCc3ccc(Cl)cc3)sc2c1)c1ccccc1C(=O)N1CCOCC1 | 6.5µM* | -20% | -7 | ? | 1% | 3%
COC(=O)c1cccc(S(=O)(=O)N(Cc2ccco2)Cc2cc3ccc(OC)cc3[nH]c2=O)c1 | 0% | 0% | 14 | i | 14µM* | 1%
CC(=O)Oc1ccccc1C(=O)NC(C)CCc1ccccc1 (stereo unspecified) | ? | -15% | -72* | i | ? | -2%
N#Cc1c(N2CCN(C(=O)c3ccccc3Cl)CC2)nc(-c2ccccc2)c2c1CCCC2 | ? | 3% | -58* | i | -2% | 24%
COc1ccc(NS(=O)(=O)c2cc(N/C(=N\S(=O)(=O)c3ccccc3)c3ccc(F)cc3)ccc2Cl)cc1 | 13µM* | -25% | -10 | ? | 18% | ?
CCc1ccc(CNC(=O)CN2C(=O)CCn3nc(-c4cn(C)c5ccccc45)cc32)cc1 | nt | -8% | nt | i | 6% | nt
CC(=O)Nc1ncc(N=Nc2cccc(C(F)(F)F)c2)s1 | 10% | -11% | -6 | ? | 8% | 0%
Cc1ccccc1CNC(=O)C(=O)NCC1CCCN1S(=O)(=O)c1ccccc1 (stereo unspecified) | 3% | -5% | -5 | i | -1% | -4%
CCCc1cc(-c2ccc3c(c2)COc2c4ccccc4nn2-3)on1 | 16µM* | 2% | -18 | ? | 9% | -3%
CCOC(=O)CCN(c1ccccc1)S(=O)(=O)c1cc(-c2cc(C)no2)ccc1C | nt | nt | nt | nt | 3% | nt
OC(CNCCc1ccc(C(F)(F)F)cc1)COC(c1ccccc1)c1ccccc1 (stereo unspecified) | ? | 28µM* | -69* | ? | -1% | ?
CC(C)CCn1nnnc1C(c1ccc(N(C)C)cc1)N1CCN(C(=O)c2ccco2)CC1 (stereo unspecified) | ? | 4% | -65* | i | 0% | 2%
NC1CCC(Nc2nc(Nc3ccc(C(=O)N4CCCCC4)cc3)c3ncn(-c4cccc(F)c4)c3n2)CC1 (stereo unspecified) | nt | 32% | nt | nt | nt | nt
C#CCOCCOCCOCCNc1nc(N2CCN(C(=O)CCCCCCCCCCNC(=O)[C@@H](CCC(=O)O)n3cc(CCCCCN)nn3)CC2)nc(N2CCN(C(=O)CCCCCCCCCCNC(=O)[C@@H](CCC(=O)O)n3cc(CCCCCN)nn3)CC2)n1 | -9% | 3% | -13 | i | -1% | 0%[9.22 µM]
C=CCN1C(=O)C(Cc2cccc(C)c2)SC1=Nc1ccc(C(=O)O)cc1 (stereo unspecified) | -1% | 0% | 12 | i | -1%[38.3 µM] | 0%
COc1ccc(CNCC(O)(c2ccccc2)c2ccccc2)cc1 | 0% | -18% | -78* | i | 17% | 0%
CCOc1[nH]n(-c2ccccc2)c(=O)c1C=Nc1ccccc1 | 23µM* | nt | 16 | i | 12% | ?
Cc1ccc(C(=O)N2c3nc(-c4ccco4)nn3C3(CCCCC3)[C@@H]3CCCC[C@@H]32)cc1 | nt | nt | nt | nt | 2% | nt
C=CC[C@@H](CC(=O)N(CCO)Cc1ccccc1)C(=O)N[C@H](COC(=O)[C@H](CC=C)CC(=O)OC(C)(C)C)Cc1c[nH]c2ccccc12 | ? | ? | -59* | 22µM* | 0% | 0%
CC(=O)Nc1ccccc1NC(=O)C/C(C)=N/NC(=O)c1ccc([N+](=O)[O-])c(Cl)c1 | ? | 7% | 14 | i | 0% | 0%
Cc1ccc(-c2nc(C#N)c(NCc3cccc4c3OCO4)o2)cc1 | 16µM* | 53% | 28 | i | -2%[38.3 µM] | ?
CC(C)Sc1nc2c(cnn2-c2ccccc2)c(=O)[nH]1 | 15% | -2% | -7 | i | 3% | 0%
CC(C)NC(=O)CCCc1cn(C)c2ccccc12 | -8% | 3% | -2 | i | -3%[38.3 µM] | -1%
